Results from the supplement of paper PMC11732987, “Enantioselective OTUD7B fragment discovery through chemoproteomics screening and high-throughput optimisation” (Communications Chemistry, 2025).

What was measured:
Experiment in all cases: log2 ratio of Biotin-Ahx-Ub-VS probe labelling (fragment/DMSO); higher = less target engagement (more negative = stronger competition), active = hit call of the paper (q ≤ 0.05, log2 ratio ≤ -1)
Details in all cases: compound concentration: 200 uM; treatment time: 3 h
ALG13 = target: T1, ALG13 (UniProt Q9NP73)
T1 sequence (whole entry): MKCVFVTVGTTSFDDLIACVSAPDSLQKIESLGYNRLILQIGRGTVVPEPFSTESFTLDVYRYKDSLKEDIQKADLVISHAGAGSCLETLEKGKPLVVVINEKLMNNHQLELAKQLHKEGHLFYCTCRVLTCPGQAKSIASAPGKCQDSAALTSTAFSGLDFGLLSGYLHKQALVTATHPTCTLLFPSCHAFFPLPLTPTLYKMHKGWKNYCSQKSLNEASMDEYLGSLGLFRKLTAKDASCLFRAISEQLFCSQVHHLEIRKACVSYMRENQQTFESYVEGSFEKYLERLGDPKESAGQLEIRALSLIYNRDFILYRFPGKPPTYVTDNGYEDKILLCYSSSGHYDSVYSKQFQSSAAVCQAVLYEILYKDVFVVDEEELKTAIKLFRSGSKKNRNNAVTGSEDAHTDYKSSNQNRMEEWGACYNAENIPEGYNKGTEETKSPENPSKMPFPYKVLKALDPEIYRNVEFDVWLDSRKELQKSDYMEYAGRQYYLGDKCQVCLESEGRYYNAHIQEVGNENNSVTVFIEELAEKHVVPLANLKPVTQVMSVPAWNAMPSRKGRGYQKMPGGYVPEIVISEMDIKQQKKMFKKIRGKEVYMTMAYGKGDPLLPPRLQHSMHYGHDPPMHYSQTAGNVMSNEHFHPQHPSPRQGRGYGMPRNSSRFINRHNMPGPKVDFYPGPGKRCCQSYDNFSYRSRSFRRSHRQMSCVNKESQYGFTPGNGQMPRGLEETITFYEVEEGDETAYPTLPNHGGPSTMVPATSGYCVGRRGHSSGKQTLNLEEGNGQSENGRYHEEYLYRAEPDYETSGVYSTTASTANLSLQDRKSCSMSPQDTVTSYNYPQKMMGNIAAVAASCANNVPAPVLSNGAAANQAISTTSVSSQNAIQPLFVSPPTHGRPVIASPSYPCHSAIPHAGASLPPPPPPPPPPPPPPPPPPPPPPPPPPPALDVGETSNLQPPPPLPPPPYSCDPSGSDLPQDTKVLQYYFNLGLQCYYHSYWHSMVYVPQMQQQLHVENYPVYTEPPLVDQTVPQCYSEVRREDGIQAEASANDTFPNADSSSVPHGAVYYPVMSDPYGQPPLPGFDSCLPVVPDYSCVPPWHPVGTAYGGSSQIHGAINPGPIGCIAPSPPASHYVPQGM
Outline: (§1)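 Fragment (200 µM) or vehicle was incubated for 3 h with triplicate HEK293T lysate samples of 495 µg, which were then treated with Biotin-Ahx-Ub-VS at 0.5 µM final for 1 h. Labelled DUBs were enriched on NeutrAvidin, digested with LysC and trypsin, and analysed by diaPASEF LC-MS/MS. Values are average log2 fragment/vehicle ratios from an unpaired t-test on global-median-normalised Spectronaut label-free quantities, using proteins with ≥2 unique peptides.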

ATXN3 = ATXN3 (UniProt P54252)
Sequence of ATXN3 (P54252 whole entry): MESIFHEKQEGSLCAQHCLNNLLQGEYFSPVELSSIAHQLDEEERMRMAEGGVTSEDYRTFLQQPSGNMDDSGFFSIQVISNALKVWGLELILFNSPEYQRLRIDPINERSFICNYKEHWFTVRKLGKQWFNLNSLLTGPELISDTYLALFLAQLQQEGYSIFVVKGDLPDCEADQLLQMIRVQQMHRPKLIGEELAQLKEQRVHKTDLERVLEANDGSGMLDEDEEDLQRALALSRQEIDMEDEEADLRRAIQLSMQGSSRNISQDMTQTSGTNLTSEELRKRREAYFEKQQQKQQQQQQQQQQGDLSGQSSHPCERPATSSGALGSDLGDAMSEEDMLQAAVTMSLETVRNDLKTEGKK
Outline: as §1

BAP1 = target: T2, BAP1 (UniProt Q92560)
T2 sequence (whole entry): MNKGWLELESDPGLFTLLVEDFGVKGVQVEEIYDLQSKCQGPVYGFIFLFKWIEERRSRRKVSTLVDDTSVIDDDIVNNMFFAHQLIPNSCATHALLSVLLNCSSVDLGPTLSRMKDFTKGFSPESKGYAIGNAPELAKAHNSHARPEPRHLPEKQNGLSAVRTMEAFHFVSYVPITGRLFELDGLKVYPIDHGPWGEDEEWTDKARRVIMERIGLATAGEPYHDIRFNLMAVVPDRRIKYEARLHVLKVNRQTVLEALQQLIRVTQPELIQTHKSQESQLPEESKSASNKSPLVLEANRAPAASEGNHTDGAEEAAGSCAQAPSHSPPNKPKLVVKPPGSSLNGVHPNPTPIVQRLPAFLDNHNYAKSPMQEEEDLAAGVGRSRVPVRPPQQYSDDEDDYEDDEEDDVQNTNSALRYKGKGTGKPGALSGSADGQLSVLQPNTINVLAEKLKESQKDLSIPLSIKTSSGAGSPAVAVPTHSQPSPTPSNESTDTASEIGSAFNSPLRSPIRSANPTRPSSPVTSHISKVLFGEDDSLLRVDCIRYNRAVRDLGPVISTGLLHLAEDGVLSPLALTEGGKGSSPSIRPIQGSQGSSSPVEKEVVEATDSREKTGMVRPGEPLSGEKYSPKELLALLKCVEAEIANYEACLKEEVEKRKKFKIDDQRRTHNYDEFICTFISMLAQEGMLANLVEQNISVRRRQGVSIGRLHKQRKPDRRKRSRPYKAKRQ
Outline: as §1

EIF3F = EIF3F (UniProt O00303)
Sequence of EIF3F (O00303 whole entry): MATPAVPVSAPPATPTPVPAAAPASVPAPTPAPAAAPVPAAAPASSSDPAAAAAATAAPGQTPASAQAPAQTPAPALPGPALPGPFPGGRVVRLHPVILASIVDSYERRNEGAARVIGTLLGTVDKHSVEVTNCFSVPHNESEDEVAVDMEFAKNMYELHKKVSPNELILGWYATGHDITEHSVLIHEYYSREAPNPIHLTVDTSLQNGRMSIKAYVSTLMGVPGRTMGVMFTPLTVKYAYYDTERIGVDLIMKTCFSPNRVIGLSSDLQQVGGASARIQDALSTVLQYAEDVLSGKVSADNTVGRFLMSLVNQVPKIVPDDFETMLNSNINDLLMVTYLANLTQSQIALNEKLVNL
Outline: as §1

EIF3H = EIF3H (UniProt O15372)
Sequence of EIF3H (O15372 whole entry): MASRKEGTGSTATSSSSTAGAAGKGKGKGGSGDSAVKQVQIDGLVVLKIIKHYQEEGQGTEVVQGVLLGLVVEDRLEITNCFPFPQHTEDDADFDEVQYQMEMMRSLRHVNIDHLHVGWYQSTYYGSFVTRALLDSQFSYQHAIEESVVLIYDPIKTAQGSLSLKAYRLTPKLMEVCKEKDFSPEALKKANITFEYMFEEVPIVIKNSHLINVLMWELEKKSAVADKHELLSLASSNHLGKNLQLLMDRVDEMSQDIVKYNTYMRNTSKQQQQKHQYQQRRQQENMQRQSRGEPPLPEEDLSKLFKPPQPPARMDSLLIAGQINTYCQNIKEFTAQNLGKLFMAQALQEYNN
Outline: as §1

FAM105A = target: T3, FAM105A (UniProt Q9NUU6)
T3 sequence (whole entry): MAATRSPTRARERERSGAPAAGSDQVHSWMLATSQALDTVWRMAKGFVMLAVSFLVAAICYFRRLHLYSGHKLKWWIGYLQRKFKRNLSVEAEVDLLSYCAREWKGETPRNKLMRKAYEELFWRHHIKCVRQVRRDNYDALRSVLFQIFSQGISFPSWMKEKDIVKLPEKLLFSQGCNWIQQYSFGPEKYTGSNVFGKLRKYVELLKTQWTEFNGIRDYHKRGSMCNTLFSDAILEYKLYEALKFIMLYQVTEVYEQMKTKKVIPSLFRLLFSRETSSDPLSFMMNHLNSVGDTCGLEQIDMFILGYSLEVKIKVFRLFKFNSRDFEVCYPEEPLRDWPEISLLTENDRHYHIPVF
Outline: as §1

OTUB1 = OTUB1 (UniProt Q96FW1)
Sequence of OTUB1 (Q96FW1 whole entry): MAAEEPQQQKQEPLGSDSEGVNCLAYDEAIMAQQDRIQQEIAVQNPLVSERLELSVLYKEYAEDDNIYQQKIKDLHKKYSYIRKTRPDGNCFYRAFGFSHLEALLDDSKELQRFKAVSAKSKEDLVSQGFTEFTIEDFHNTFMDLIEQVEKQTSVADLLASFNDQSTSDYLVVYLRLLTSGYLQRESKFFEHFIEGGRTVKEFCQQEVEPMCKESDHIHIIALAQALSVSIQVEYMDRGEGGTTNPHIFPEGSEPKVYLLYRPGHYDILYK
Outline: as §1

OTUD4 = target: T4, OTUD4 (UniProt Q01804)
T4 sequence (whole entry): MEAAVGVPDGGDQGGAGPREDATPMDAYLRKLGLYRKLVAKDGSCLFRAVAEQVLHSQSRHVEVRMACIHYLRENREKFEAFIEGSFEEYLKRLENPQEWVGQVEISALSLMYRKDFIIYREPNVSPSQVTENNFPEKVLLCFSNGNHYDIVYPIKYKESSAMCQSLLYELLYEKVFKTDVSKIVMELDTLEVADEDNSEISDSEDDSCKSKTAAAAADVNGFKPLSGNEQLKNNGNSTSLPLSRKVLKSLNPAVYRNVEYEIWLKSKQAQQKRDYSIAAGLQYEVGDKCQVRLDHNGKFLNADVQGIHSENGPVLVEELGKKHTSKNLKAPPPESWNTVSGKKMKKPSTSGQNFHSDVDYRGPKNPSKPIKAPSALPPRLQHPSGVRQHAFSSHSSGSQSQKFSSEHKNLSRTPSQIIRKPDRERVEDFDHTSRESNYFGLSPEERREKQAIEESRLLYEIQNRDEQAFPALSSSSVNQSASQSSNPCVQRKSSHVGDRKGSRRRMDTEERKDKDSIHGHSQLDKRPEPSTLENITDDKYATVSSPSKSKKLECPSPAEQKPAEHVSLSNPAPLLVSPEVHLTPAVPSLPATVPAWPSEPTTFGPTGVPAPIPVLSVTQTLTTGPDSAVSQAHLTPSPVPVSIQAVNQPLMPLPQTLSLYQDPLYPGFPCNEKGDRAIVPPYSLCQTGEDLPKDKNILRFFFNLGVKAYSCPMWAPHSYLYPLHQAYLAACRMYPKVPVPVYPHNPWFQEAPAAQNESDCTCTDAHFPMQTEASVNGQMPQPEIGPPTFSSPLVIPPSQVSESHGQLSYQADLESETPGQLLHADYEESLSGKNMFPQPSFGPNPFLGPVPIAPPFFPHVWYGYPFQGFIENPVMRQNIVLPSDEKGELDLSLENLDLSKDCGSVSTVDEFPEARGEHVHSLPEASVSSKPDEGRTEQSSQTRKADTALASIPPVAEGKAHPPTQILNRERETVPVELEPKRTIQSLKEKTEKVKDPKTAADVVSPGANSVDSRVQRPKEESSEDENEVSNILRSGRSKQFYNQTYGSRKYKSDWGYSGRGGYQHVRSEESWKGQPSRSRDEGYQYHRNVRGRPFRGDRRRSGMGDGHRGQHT
Outline: as §1

OTUD5 = target: T5, OTUD5 (UniProt Q96G74)
T5 sequence (whole entry): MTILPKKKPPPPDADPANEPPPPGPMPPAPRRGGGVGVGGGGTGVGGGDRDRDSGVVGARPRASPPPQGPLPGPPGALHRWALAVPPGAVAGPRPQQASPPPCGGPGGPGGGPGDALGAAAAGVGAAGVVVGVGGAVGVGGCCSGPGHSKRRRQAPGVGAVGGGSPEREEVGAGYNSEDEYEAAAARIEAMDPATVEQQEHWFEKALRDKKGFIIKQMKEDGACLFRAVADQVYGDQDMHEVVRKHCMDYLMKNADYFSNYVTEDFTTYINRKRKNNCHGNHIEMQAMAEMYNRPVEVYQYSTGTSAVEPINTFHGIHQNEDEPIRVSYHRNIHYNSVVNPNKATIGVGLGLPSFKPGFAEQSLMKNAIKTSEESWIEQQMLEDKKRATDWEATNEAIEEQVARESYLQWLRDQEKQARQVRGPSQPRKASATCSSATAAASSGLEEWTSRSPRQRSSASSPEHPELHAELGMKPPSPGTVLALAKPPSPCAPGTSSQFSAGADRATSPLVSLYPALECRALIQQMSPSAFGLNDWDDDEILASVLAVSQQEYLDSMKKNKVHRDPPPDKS
Outline: as §1

Measured: log2 ratio of Biotin-Ahx-Ub-VS probe labelling

Cc1cc(CC(C)NC(=O)CCl)n[nH]1 (centres undefined)
inactive: ALG13 0.0722 | ATXN3 -0.115 | BAP1 -0.509 | EIF3F -0.138 | EIF3H -0.131 | FAM105A 0.19 | OTUB1 0.11 | OTUD4 -0.115 | OTUD5 -0.0107
